# PubChem BioAssay
# Inconclusive results are not listed. For part of these data: Potency and affinity values are given separately. The source made the active and inactive calls. Unless noted, no rule for the calls is given here.
# Assays:
# [1] = polyglutamine-triggered caspase-3 activation inhibitors, cell-based (AID 1583); settings: polyglutamine-induced caspase-3 activation, cell assay; stronger effect = higher value;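 tested at 10 µM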
# [2] = suppressors of polyQ aggregation in yeast, 75Q-TubU reporter (AID 1593); settings: Yeast 75Q polyglutamine aggregation reporter
# [3] = rescue of polyQ-huntingtin neuronal dysfunction in worms, whole organism, C. elegans mechanosensory neurons, N-terminal huntingtin (AID 1599); settings: touch response, stronger effect = higher value
# [4] = inhibitors of mitochondrial cytochrome c release, biochemical, purified mitochondria (AID 1603); settings: stronger effect = lower value;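 also: mouse liver mitochondria challenged with calcium chloride; signal normalized to the plate average as 100%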
# [5] = inhibitors of polyQ protein aggregation (AID 1604); settings: polyglutamine-induced protein aggregation inhibition assay; stronger effect = higher value; tested at 2.5 µM
# [6] = enhancers of glutamate uptake in motor neurons, MN-1 cell line (AID 1612); settings: MN-1 motor neuron cells, stronger effect = higher value;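 also: tested at 1 µM final; 0% = mean of DMSO vehicle wells on each plate; positive means more glutamate uptake than control and negative means less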
# [7] = reducers of polyQ inclusions in PC12 cells, cell-based, NGF-treated PC12, GFPQ80 (AID 1614); settings: PC12 NGF-treated GFP-polyQ80 inclusion reduction;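 also: lower means fewer inclusions and 0 means no inclusions at all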
# [8] = suppressors of polyglutamine aggregation in yeast, 75Q-TubH (AID 1616); settings: S. cerevisiae 75Q-TubH polyglutamine aggregation suppression; stronger effect = higher value
# [9] = biological target: Huntingtin (Homo sapiens) (UniProt P42858); assay: inhibitors of mutant Htt aggregation in vitro, dose response, QA1 (AID 1584); settings: in vitro mutant huntingtin aggregation assay; confirmation test; at 10 µM; stronger effect = lower value
# Sequence of Huntingtin (Homo sapiens) (P42858 whole entry, looked up): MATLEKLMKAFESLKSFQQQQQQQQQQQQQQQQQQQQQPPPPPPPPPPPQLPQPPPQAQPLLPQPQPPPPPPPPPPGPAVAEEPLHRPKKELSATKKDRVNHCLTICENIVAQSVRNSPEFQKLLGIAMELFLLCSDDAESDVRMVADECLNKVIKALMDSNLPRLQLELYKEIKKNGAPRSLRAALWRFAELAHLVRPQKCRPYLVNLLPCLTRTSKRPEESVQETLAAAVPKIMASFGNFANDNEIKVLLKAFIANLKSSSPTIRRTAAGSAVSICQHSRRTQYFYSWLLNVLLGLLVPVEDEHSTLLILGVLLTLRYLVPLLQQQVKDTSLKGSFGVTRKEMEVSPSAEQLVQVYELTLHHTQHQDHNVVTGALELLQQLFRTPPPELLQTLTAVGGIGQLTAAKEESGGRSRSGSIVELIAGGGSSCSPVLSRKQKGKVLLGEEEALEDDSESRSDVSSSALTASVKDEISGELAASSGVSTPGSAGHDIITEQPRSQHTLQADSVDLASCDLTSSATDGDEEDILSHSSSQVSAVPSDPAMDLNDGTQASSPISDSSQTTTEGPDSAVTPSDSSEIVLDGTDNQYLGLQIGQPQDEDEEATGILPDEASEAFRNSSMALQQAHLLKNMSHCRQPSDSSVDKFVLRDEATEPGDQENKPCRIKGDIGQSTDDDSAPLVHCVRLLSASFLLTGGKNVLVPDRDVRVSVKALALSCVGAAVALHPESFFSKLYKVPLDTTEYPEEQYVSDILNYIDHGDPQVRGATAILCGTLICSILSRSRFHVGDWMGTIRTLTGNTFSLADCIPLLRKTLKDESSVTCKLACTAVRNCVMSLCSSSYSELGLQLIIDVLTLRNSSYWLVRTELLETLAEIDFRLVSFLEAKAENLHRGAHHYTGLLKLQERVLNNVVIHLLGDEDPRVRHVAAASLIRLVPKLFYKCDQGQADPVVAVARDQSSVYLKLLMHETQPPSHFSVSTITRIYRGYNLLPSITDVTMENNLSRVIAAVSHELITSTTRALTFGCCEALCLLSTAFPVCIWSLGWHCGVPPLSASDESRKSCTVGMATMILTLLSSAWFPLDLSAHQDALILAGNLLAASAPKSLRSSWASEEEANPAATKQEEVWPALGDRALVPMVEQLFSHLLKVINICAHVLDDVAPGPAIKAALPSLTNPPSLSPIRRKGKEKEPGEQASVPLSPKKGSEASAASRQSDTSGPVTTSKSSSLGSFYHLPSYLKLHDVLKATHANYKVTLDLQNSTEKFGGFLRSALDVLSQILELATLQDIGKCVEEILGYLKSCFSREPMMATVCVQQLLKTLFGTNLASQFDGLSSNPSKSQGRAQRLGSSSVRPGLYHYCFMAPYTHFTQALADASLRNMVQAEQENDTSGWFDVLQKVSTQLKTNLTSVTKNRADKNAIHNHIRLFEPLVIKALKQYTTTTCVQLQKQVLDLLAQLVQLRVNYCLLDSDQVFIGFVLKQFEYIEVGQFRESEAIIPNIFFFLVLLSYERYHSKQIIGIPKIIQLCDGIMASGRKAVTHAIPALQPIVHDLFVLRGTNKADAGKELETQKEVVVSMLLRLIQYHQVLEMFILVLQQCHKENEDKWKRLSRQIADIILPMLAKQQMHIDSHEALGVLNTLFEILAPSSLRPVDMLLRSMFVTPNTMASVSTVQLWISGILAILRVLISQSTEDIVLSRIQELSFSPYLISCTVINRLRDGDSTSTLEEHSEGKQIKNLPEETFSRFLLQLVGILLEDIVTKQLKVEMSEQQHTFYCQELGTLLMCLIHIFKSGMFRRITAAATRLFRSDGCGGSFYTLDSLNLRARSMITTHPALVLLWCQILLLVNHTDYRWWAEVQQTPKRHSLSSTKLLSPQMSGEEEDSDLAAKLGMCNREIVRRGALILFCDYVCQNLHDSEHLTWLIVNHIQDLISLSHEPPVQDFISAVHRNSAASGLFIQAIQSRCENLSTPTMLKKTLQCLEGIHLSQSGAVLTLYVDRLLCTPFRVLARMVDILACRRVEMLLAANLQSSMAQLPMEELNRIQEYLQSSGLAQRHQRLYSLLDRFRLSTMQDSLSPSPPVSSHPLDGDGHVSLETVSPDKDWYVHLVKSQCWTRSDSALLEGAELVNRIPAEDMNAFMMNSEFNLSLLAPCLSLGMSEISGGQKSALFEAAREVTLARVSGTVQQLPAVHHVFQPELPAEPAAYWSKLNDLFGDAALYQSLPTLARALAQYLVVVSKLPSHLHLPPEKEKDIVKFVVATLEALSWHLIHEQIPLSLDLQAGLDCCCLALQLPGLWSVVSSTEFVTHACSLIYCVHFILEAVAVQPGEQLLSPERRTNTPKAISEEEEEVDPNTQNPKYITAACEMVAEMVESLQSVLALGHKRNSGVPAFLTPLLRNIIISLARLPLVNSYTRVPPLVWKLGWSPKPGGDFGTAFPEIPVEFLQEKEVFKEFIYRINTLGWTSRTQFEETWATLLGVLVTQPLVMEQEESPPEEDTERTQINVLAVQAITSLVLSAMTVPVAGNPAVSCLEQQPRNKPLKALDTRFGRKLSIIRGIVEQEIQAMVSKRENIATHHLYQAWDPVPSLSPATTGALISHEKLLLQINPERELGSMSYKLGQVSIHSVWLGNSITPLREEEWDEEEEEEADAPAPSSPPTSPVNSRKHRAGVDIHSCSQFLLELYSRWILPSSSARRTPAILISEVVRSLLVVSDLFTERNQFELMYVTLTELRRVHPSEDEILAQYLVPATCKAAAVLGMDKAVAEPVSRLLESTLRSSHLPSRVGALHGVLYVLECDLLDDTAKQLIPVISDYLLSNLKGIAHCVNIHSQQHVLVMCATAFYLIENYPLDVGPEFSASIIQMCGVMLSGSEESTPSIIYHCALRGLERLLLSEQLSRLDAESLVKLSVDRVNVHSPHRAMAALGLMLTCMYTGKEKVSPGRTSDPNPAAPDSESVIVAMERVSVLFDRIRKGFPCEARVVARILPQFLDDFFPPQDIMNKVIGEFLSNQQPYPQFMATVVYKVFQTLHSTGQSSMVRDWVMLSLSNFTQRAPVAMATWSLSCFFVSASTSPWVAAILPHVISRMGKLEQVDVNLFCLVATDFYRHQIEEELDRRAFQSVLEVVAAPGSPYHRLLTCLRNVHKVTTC
# [10] = inhibitors of polyQ aggregate elongation, biochemical, solid-phase synthetic aggregates, QA3 (AID 1585); settings: biotin-polyQ incorporation; EC50: measured here: elongation inhibition potency; inhibition: at 100 µM, stronger effect = higher value
# [11] = hESC survival regulators, cell-based (AID 493140); settings: human embryonic stem cell survival screen; stronger effect = higher value;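 also: cells exposed to compounds for four days before counting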
# [12] = protection against mutant huntingtin cytotoxicity, PC12 cells, LDH release (AID 1610); settings: PC12 mutant huntingtin toxicity, final LDH at 4 uM, stronger effect = lower value
# [13] = biological target: ATP-dependent translocase ABCB1 (Homo sapiens) (UniProt P08183); assay: MDR1 (ABCB1) efflux transporter inhibition, cell-based (AID 377; in the data active = fluorescence slope change above about 50%); settings: MDR1-expressing cells, fluorescent substrate accumulation slope; stronger effect = higher value; concentration not given here
# Sequence of ATP-dependent translocase ABCB1 (Homo sapiens) (P08183 whole entry, looked up): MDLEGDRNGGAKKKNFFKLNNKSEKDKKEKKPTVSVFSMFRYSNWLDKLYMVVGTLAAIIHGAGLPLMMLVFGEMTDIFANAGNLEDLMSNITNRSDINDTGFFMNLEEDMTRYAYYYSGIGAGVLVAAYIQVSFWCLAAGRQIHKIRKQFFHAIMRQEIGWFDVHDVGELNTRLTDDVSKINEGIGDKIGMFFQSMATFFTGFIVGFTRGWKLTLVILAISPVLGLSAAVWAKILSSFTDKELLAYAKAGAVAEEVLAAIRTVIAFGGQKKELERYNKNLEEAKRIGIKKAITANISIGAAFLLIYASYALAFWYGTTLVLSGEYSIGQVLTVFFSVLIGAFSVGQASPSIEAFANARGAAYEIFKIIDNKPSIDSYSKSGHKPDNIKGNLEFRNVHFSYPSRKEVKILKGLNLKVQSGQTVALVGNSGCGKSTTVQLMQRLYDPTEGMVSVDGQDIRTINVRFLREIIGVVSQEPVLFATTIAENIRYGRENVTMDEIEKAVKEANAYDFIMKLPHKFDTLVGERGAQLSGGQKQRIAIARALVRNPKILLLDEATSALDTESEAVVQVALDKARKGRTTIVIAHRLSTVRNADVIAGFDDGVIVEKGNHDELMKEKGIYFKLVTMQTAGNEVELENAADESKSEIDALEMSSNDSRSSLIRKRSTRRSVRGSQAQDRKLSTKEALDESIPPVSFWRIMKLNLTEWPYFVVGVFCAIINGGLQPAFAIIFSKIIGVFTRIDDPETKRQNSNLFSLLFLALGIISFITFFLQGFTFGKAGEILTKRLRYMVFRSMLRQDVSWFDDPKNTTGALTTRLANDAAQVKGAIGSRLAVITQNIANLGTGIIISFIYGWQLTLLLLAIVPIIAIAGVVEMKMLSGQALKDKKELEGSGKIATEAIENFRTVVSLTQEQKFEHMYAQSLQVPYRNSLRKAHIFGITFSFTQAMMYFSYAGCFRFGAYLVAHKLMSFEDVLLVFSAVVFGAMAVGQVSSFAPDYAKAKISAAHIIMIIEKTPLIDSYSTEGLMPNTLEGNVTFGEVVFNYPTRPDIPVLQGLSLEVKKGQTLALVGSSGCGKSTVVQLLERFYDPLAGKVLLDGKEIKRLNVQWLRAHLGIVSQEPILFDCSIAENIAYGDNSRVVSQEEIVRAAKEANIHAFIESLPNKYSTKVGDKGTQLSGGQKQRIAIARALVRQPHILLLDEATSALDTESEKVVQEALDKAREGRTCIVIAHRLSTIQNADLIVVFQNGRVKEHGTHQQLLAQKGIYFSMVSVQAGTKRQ
# [14] = protection of motor neurons from glutamate death, cell-based, TUNEL DNA degradation staining, MNGlu (AID 1594); settings: glutamate-induced death, at 1 µM, stronger effect = higher value
# [15] = mitochondrial permeability transition inhibitors (AID 1580); settings: isolated mitochondria, permeability transition inhibition
# [16] = circadian clock period modulators, cell-based, LOPAC library, luminescence reporter (AID 2774); settings: circadian reporter cells, at 7 µM, actives lie on both sides;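 also: values are relative to mean of DMSO wells on each plate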
SMILES,inhibition [1] [%],score [2],rescue above control [3],cytochrome c release ratio [4],inhibition of aggregation [5] [%],glutamate uptake change [6] [%],inclusion score [7],aggregation suppression score [8],aggregation ratio [9],EC50 [10] [µM],inhibition [10],survival [11],normalised LDH release [12],fluorescence slope change [13],protection [14],EC50 [15],period change [16]
O=C(N[C@H](CO)[C@H](O)c1ccc([N+](=O)[O-])cc1)C(Cl)Cl,-3.82,1,-3.71,0.72,55,7.27,2,1.2,–,–,–,–,–,–,–,–,–
CCCOc1ccc2nc(NC(=O)OC)[nH]c2c1,0.98,1.01,0,0.9,22.1,-36.6,2,0.918,–,–,–,–,–,–,–,–,–
O=C(CCBr)N1CCN(C(=O)CCBr)CC1,-31.6,0.93,9.78,0.86,52.8,17.8,2,0.931,–,–,–,–,–,–,–,–,–
O=C1c2c(O)cccc2Cc2cccc(O)c21,18.6,1.5,0.38,0.41,37.9,5.46,2,1.2,0.75,–,–,–,–,–,–,–,–
C=C1c2cccc(O)c2C(O)=C2C(=O)[C@]3(O)C(O)=C(C(N)=O)C(=O)[C@@H](N(C)C)[C@@H]3[C@@H](O)[C@H]12,-86.7,0.99,0,0.49,29.5,-2.5,1,0.29,–,132,60% (active),4.33 (inactive),–,–,–,–,–
Cc1ccc(C(=O)C(C)CN2CCCCC2)cc1 (stereo not drawn),-24.9,0.57,-2.41,0.96,37.2,-0.03,1.5,0.367,–,–,–,–,0.861,–,–,–,–
CO[C@@H]1[C@@H](OC(N)=O)[C@@H](O)[C@H](Oc2ccc3c(O)c(NC(=O)c4ccc(O)c(CC=C(C)C)c4)c(=O)oc3c2C)OC1(C)C,-0.61,1.59,-8.05,0.96,-73.2,-19,2,0.623,–,–,–,–,–,–,–,–,–
Cc1nnc(NS(=O)(=O)c2ccc(N)cc2)s1,18.6,1.23,-5.75,1.01,68.2,17.5,2,1.24,–,–,–,5.75 (inactive),–,9.7% (inactive),35% (active),–,–
N[C@@H](CCC(=O)N[C@@H](CS)C(=O)NCC(=O)O)C(=O)O,17.6,1.4,-4.11,0.98,45.5,13.8,2,1.61,–,–,–,–,–,–,–,–,–
COc1ccc(CN(CCN(C)C)c2ncccn2)cc1,10.6,1.36,1.69,1.27,22.2,-15.6,2,1.43,–,–,–,–,–,–,–,–,–
NC(=O)c1ccccc1O,-13.1,1.55,9.08,0.7,78.1,8.07,2,1.02,–,–,–,–,–,–,–,–,–
Oc1c(Cl)cc(Cl)cc1Sc1cc(Cl)cc(Cl)c1O,-9.02,-0.24,9.15,0.74,-7.69,-39,–,0.0465,–,–,–,–,1.06,–,–,0.3 µM (active),–
C=Cc1c(C)c2cc3[nH]c(cc4nc(cc5nc(cc1[nH]2)C(C)=C5CCC(=O)O)C(CCC(=O)O)=C4C)c(C)c3C=C,39.5,0.75,–,1.37,77.5,5.14,–,0.995,0.595,106,59% (active),–,–,–,–,–,-0.02 h (inactive)
O=C(Nc1ccc([N+](=O)[O-])cc1Cl)c1cc(Cl)ccc1O,63.3,1.5,-13,0.91,41.7,-52.2,–,0.882,–,–,–,1.67 (inactive),-0.146,–,–,–,0.06 h (inactive)
COc1cccc(OC)c1C(=O)N[C@@H]1C(=O)N2[C@@H]1SC(C)(C)[C@@H]2C(=O)O,11.5,1.48,-12.3,0.93,45.9,17.4,2,1.05,–,–,–,–,–,–,–,–,–
C=CCc1ccc(O)c(OC)c1,-5.5,1.31,11.4,1.29,81.4,-8.45,2,1.76,–,–,–,–,–,–,–,–,–
O=c1cc[nH]c(=S)[nH]1,2.52,1.24,1.48,1.09,41.5,7.71,2,1.48,–,–,–,–,–,–,–,–,–
C[C@H]1c2cccc(O)c2C(O)=C2C(=O)[C@]3(O)C(O)=C(C(N)=O)C(=O)[C@@H](N(C)C)[C@@H]3[C@@H](O)[C@@H]21,-6.11,0.83,0,0.35,64.1,-7.42,0.5,0.446,–,–,–,–,0.903,–,–,–,-0.14 h (inactive)
Cc1ccc(C(C)C)cc2c(C)ccc1-2,0.23,-2.73,1.94,3.4,30.6,4.08,–,-1.39,–,57,73.4% (active),–,–,–,–,–,–
CO[C@@]1(NC(=O)C(C(=O)O)c2ccc(O)cc2)C(=O)N2C(C(=O)O)=C(CSc3nnnn3C)CO[C@@H]21 (stereo partly drawn),10.7,1.04,12.8,0.83,72.2,0.13,1,1.14,–,2,91.1% (active),6.42 (inactive),–,63.7% (active),–,–,–
CN(C)/N=N/c1nc[nH]c1C(N)=O,17.5,1.36,-5.12,0.99,9.26,-11.4,2,1.16,–,–,–,–,–,–,–,–,–
CC(NCCC(c1ccccc1)c1ccccc1)c1ccccc1 (stereo not drawn),36.8,1.04,0,0.33,-3.7,-8.71,–,1.16,–,–,–,3.08 (inactive),1.14,200% (active),–,–,–
C[N+](C)(C)CCOC(N)=O,19.3,1.38,2.63,0.77,60.9,-6.66,2,1.67,–,–,–,4.67 (inactive),0.399,12.8% (inactive),–,–,0.05 h (inactive)
CN1CCCN=C1COC(=O)C(O)(c1ccccc1)C1CCCCC1 (stereo not drawn),21.6,1.24,4.84,0.8,60.8,10.4,2,1.26,–,–,–,–,–,–,–,–,–
NC(=O)N/N=C/c1ccc([N+](=O)[O-])o1,21.9,1.11,14.1,1.45,74.9,16.7,2,0.831,–,–,–,16.2 (inactive),0.973,–,–,–,–

SMILES,inhibition [1] [%],score [2],rescue above control [3],cytochrome c release ratio [4],inhibition of aggregation [5] [%],glutamate uptake change [6] [%],inclusion score [7],aggregation suppression score [8],aggregation ratio [9],EC50 [10] [µM],inhibition [10],survival [11],normalised LDH release [12],fluorescence slope change [13],protection [14],EC50 [15],period change [16]
CCN(CC)CCNc1ccc(CO)c2sc3ccccc3c(=O)c12,2.1,1.79,-7.32,1.54,91.6,14.7,–,0.977,–,71,82.8% (active),1.33 (inactive),0.8,-2.7% (inactive),–,–,–
Nc1c(Br)cc(Br)cc1CNC1CCC(O)CC1 (stereo not drawn),-21.8,1.12,-1.56,1.08,54.5,5.04,2,1.15,–,–,–,4.58 (inactive),0.856,57.2% (active),–,–,–
CCN(CC)C(=O)c1cccc(C)c1,9.84,1.21,-4.11,1.07,28.8,1.78,2,1.01,–,–,–,–,–,–,–,–,–
Cc1cc(C2CCCCC2)n(O)c(=O)c1,60.9,0.13,6.29,0.91,72.2,-12,–,0.0349,–,–,–,0.667 (inactive),0.668,–,–,–,–
NC(=O)c1ccc([N+](=O)[O-])cc1Cl,5.22,1.24,31.2,1.06,82.5,19.4,2,1.31,–,–,–,–,–,–,–,–,–
O=NN(CCCl)C(=O)NCCCl,-31.5,0.3,5.39,0.91,72.2,5.94,–,0.185,–,–,–,–,0.621,11.5% (inactive),–,–,0.115 h (inactive)
CN(C)c1ccc(C(=C2C=CC(=[N+](C)C)C=C2)c2ccc(N(C)C)cc2)cc1,60.7,-6.36,0,1.35,16.7,-15.7,–,-1.97,–,–,–,–,0.824,–,–,–,–
CC(=O)Nc1ccc(S(=O)(=O)Nc2ccc([N+](=O)[O-])cc2)cc1,15.7,1.4,-10.3,1.02,15.7,20.4,2,1.23,–,–,–,–,0.673,–,–,–,–
Oc1c(Cl)cc(Cl)c(Cl)c1Cc1c(O)c(Cl)cc(Cl)c1Cl,5.38,-1.67,-6.64,0.45,91.6,-31.4,–,-0.244,–,–,–,–,0.936,–,–,0.3 µM (active),–
NS(=O)(=O)c1cc2c(cc1Cl)NC(CSCc1ccccc1)=NS2(=O)=O,25.2,1.43,-12.2,1.07,47.9,-3.22,2,1.51,–,–,–,3.08 (inactive),–,78.4% (active),57% (active),–,–
O=C1c2cccc(O)c2C(=O)c2c(O)cccc21,-36.4,-0.3,-2,1.21,58.9,-10.8,2,0.219,–,–,–,–,–,–,–,–,–
Nc1nccs1,9.3,1.44,-9.08,0.95,30.7,28.6,2,1.04,–,–,–,–,–,–,–,–,–
S=P(N1CC1)(N1CC1)N1CC1,8.19,0.94,-0.95,0.82,63.2,2.63,1.5,0.449,–,–,–,–,–,–,–,–,–
CCCCC1C(=O)N(c2ccccc2)N(c2ccccc2)C1=O,9.66,0.64,2.39,0.96,76,-15.3,2,0.296,–,–,–,–,–,–,–,–,0.01 h (inactive)
CC(=O)OCC(COC(C)=O)OC(C)=O,0.15,1.44,-1.97,1.1,72.7,-13.9,2,1.25,–,–,–,–,–,–,–,–,–
NC(=O)c1ncn([C@@H]2O[C@H](CO)[C@@H](O)[C@H]2O)n1,21,1.56,-2.31,1.02,21.6,14.1,1.5,1.25,–,–,–,–,–,–,–,–,0.065 h (inactive)
O=C(O)CCCCC1CCSS1 (stereo not drawn),-33.9,0.61,2.24,0.89,39.2,-7.39,2,0.186,–,–,–,–,–,–,–,–,–
N=C(N)N,11.9,0.82,-2.24,0.89,73.1,5.8,2,0.901,–,–,–,–,–,–,–,–,–
NS(=O)(=O)c1cc2c(cc1Cl)NC(C1CC3C=CC1C3)NS2(=O)=O (stereo not drawn),13,0.98,1.81,1.07,5.88,1.35,2,0.424,–,–,–,–,–,–,–,–,0.225 h (inactive)
CC1(C)S[C@@H]2[C@H](NC(=O)C(C(=O)O)c3ccccc3)C(=O)N2[C@H]1C(=O)O (stereo partly drawn),9.67,1.9,-7.2,0.95,60.9,7.16,2,1.65,–,–,–,–,–,–,–,–,–
Cc1c(C(N)=O)cc([N+](=O)[O-])cc1[N+](=O)[O-],-1.96,1.25,5.37,1.17,82.7,-10.4,2,0.968,–,–,–,–,–,–,–,–,–
O=c1cc(CO)occ1O,12,1.29,10.1,0.94,21.8,5.22,2,1.36,–,–,–,–,–,–,–,–,–
CCOC(N)=O,-5.88,1.23,-10,0.98,58.9,-13.5,2,1.21,–,–,–,–,–,–,–,–,–
CCCCCCCCCCCCCCCCCCOCC(O)CO (stereo not drawn),-51.6,1.03,2.94,1,34.7,11.1,2,0.825,–,–,–,–,–,–,–,–,–
